Compounds without any hit were thinned out: in the full panel of roughly 79,000, 15% have a hit. Unmarked numbers belong to inactive results. The source made the active and inactive calls. Cut-off read from the data, not from the text of the source: active = growth inhibition above about 70%; inactive = the rest.
Assay: NCI Yeast Anticancer Drug Screen. Data for the rad14 strain (AID 159);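 note: 0% = growth of vehicle-treated control cultures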
Settings: S. cerevisiae rad14 strain growth inhibition, active compounds read high
Protocol: Growth inhibition of yeast strains with defined genetic alterations is measured as a screen for potential anti-cancer activity. Selected strains with alterations in DNA damage repair or cell cycle control were exposed to compounds and growth inhibition was measured relative to vehicle treated controls. The strain used in this assay is rad14

| SMILES | growth inhibition (at 1.2 µM) | growth inhibition (at 3.7 µM) | growth inhibition (at 11.0 µM) | growth inhibition (at 33.0 µM) | growth inhibition (at 100.0 µM) |
| --- | --- | --- | --- | --- | --- |
| COC(=O)C(Cl)(Cl)N=Nc1c(Cl)cc(Cl)c(C)c1Cl | -51% | 59% | 80% (active) | 99% (active) | 98% (active) |
| O=C1c2ccccc2-c2cc3ccccc3c(=O)n21 | 11% | 20% | 42% | 66% | 69% |
| O=[N+]([O-])/C=C/c1cc2ccc3ccccc3c2[nH]1 | 11% | 27% | 62% | 88% (active) | 91% (active) |
| NC(=S)N1N=C2c3ccccc3CC[C@H]2[C@@H]1c1ccc(Cl)cc1 | -28% | -20% | -10% | -3% | 82% (active) |
| N#C/C(=C\NC(=S)Nc1ccc(S(N)(=O)=O)cc1)C(=O)c1ccc2ccccc2c1 | -1% | -1% | 1% | 2% | 6% |
| CCC(C)(C)c1ccc(Oc2ccccc2)c(N)c1 | -2% | 13% | 97% (active) | 99% (active) | 99% (active) |
| O=S(=O)(c1cccc(C(F)(F)F)c1)N1c2ccccc2-n2cccc2C1c1cccnc1 (stereo not given) | -51% | -17% | 73% (active) | 94% (active) | 89% (active) |
| O=C(Nn1c(-c2ccccc2)nc2ccccc2c1=O)c1ccc(CS)cc1 | -16% | -16% | -19% | 21% | 97% (active) |

Source: PubChem BioAssay (NCI)
